The values that follow come from the supplement of paper PMC4022240.

± gives the standard deviation.

What all share (assay): peptide microarray binding signal (635 nm), min-max normalized on array (fraction of array maximum); higher = stronger binding
Conditions in all cases: peptide region: H3 5-17

Test [1] deals with T1, HaloTag-ATRX ADD domain (163-292).
T1 chain: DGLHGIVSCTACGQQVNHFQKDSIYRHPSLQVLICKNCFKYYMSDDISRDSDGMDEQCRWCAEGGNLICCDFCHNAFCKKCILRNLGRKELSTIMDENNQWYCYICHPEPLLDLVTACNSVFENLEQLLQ
The method, boiled down:
(§1)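 Two probe formats were used for 1 h at 4°C: biotin-labelled HaloTag reader fusions (10 nM to 1 μM) with streptavidin-Alexa Fluor 647, and rabbit histone antibodies (1:10,000 to 1:2,000) with anti-rabbit Alexa 647. Both were applied to nitrocellulose arrays of histone 13-mer peptide–cellulose conjugates printed in triplicate with a Cy3 tracer and blocked overnight at 4°C. Signal was read at 635 nm and misprints at 532 nm on an Axon GenePix 4000B. Binding signal is expressed as the triplicate-spot mean intensity, min-max scaled for each library.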

Test [2] has as its target HaloTag-ING2 PHD (mouse Ing2 200-280). In a few lines: as §1
The target in test [3] is anti-H3K4me3 antibody ab8580. The method, boiled down: as §1
For test [4], the target named is anti-H3K9me3 antibody ab8898. In a few lines:
as §1

Where [5] appears, read: peptide modifications: H3K9me3, binder concentration: 1:2,000 dilution.
[6] abbreviates: peptide modifications: H3K9me3, binder concentration: 1:10,000 dilution.
Where [7] appears, read: peptide modifications: H3K9me1 H3S10ph, binder concentration: 1:2,000 dilution.
Setting [8] is: peptide modifications: H3K9me1 H3S10ph, binder concentration: 1:10,000 dilution.
Setting [9] is: peptide modifications: H3K9me1 H3K14me1, binder concentration: 1:2,000 dilution.
The mark [10] stands for this setting: peptide modifications: H3K9me1 H3K14me1, binder concentration: 1:10,000 dilution.
Where [11] appears, read: peptide modifications: H3K9me2, binder concentration: 1:2,000 dilution.
The mark [12] stands for this setting: peptide modifications: H3K9me2, binder concentration: 1:10,000 dilution.
Setting [13] is: peptide modifications: H3K9me1 H3K14me3, binder concentration: 1:2,000 dilution.
The mark [14] stands for this setting: peptide modifications: H3K9me1 H3K14me3, binder concentration: 1:10,000 dilution.
[15] abbreviates: peptide modifications: H3K9ac H3K14me3, binder concentration: 1:2,000 dilution.
The mark [16] stands for this setting: peptide modifications: H3K9ac H3K14me3, binder concentration: 1:10,000 dilution.
The mark [17] stands for this setting: peptide modifications: H3K9me1, binder concentration: 1:2,000 dilution.
[18] abbreviates: peptide modifications: H3K9me1, binder concentration: 1:10,000 dilution.
The mark [19] stands for this setting: peptide modifications: H3K9me2 H3K14ac, binder concentration: 1:2,000 dilution.
Setting [20] is: peptide modifications: H3K9me2 H3K14ac, binder concentration: 1:10,000 dilution.
Where [21] appears, read: peptide modifications: H3K9me1 H3K14ac, binder concentration: 1:2,000 dilution.
Setting [22] is: peptide modifications: H3K9me1 H3K14ac, binder concentration: 1:10,000 dilution.
[23] abbreviates: peptide modifications: H3K9ac H3S10ph, binder concentration: 1:2,000 dilution.
The mark [24] stands for this setting: peptide modifications: H3K9ac H3S10ph, binder concentration: 1:10,000 dilution.

As for QTARKSTGGKAPR [H3 5-17 Q T A R Kme3 S T G G K A P R], the “peptide microarray binding signal” value in test [1] (peptide modifications: H3K9me3, binder concentration: 50 nM) came out at 0.00411 ± 0.00036; in test [1] (peptide modifications: H3K9me3, binder concentration: 500 nM), 0.00362 ± 0.00095; in test [2] (peptide modifications: H3K9me3, binder concentration: 10 nM), 0.00448 ± 6.1e-05; in test [2] (peptide modifications: H3K9me3, binder concentration: 100 nM), 0.002126 ± 2.1e-05; in test [3] (setting [5]), 0.00266 ± 0.00033; in test [3] (setting [6]) it was 0.00519 ± 0.00032. Also, the “peptide microarray binding signal” value in test [4] (setting [5]) was found to be 0.00814 ± 0.0004; in test [4] (setting [6]) it was 0.0129 ± 0.0011.

With QTARKSTGGKAPR [H3 5-17 Q T A R Kme Sph T G G K A P R], the “peptide microarray binding signal” value in test [1] (peptide modifications: H3K9me1 H3S10ph, binder concentration: 50 nM) turned out to be 0.0069 ± 0.00042; in test [1] (peptide modifications: H3K9me1 H3S10ph, binder concentration: 500 nM) it was 0.0164 ± 0.0026; in test [2] (peptide modifications: H3K9me1 H3S10ph, binder concentration: 10 nM) it was 0.0181 ± 0.0013; in test [2] (peptide modifications: H3K9me1 H3S10ph, binder concentration: 100 nM), 0.0405 ± 0.00099; in test [3] (setting [7]), 0.00281 ± 0.00031; in test [3] (setting [8]), 0.0028 ± 0.00019. Further, the “peptide microarray binding signal” value in test [4] (setting [7]) was determined as 0.0251 ± 0.0037; in test [4] (setting [8]), 0.00865 ± 0.0014.

As to QTARKSTGGKAPR [H3 5-17 Q T A R Kme S T G G Kme A P R], the “peptide microarray binding signal” value in test [1] (peptide modifications: H3K9me1 H3K14me1, binder concentration: 50 nM) is 0.00339 ± 6.1e-05; in test [1] (peptide modifications: H3K9me1 H3K14me1, binder concentration: 500 nM), 0.00657 ± 6.6e-05; in test [2] (peptide modifications: H3K9me1 H3K14me1, binder concentration: 10 nM), 0.00388 ± 5.4e-05; in test [2] (peptide modifications: H3K9me1 H3K14me1, binder concentration: 100 nM), 0.0145 ± 0.0038; in test [3] (setting [9]), 0.00068 ± 1.9e-05; in test [3] (setting [10]) it was 0.000571 ± 1.1e-05. Also, the “peptide microarray binding signal” value is 0.0061 ± 0.0011 in test [4] (setting [9]) and 0.00283 ± 0.00027 in test [4] (setting [10]).

Turning to QTARKSTGGKAPR [H3 5-17 Q T A R Kme2 S T G G K A P R], the “peptide microarray binding signal” value worked out at 0.0133 ± 0.0071 in test [1] (peptide modifications: H3K9me2, binder concentration: 50 nM); 0.0011 ± 2.1e-05 in test [1] (peptide modifications: H3K9me2, binder concentration: 500 nM); 0.00334 ± 9.6e-05 in test [2] (peptide modifications: H3K9me2, binder concentration: 10 nM); 0.00248 ± 8.6e-05 in test [2] (peptide modifications: H3K9me2, binder concentration: 100 nM); 0.00583 ± 0.0036 in test [3] (setting [11]); 0.0112 ± 0.0032 in test [3] (setting [12]). For the same molecule, the results for the “peptide microarray binding signal” value in test [4] (setting [11]) and in test [4] (setting [12]) were 0.00489 ± 0.0019 and 0.003 ± 0.00036, respectively.

As for QTARKSTGGKAPR [H3 5-17 Q T A R Kme S T G G Kme3 A P R], the “peptide microarray binding signal” value worked out at 0.00611 ± 0.00085 in test [1] (peptide modifications: H3K9me1 H3K14me3, binder concentration: 50 nM); 0.011 ± 0.0017 in test [1] (peptide modifications: H3K9me1 H3K14me3, binder concentration: 500 nM); 0.018 ± 0.003 in test [2] (peptide modifications: H3K9me1 H3K14me3, binder concentration: 10 nM); 0.00935 ± 0.0036 in test [2] (peptide modifications: H3K9me1 H3K14me3, binder concentration: 100 nM); 0.0233 ± 0.01 in test [3] (setting [13]); 0.0338 ± 0.015 in test [3] (setting [14]). The “peptide microarray binding signal” value stood at 0.0215 ± 0.0054 in test [4] (setting [13]) and 0.016 ± 0.0043 in test [4] (setting [14]).

As to QTARKSTGGKAPR [H3 5-17 Q T A R Kac S T G G Kme3 A P R], the “peptide microarray binding signal” value in test [1] (peptide modifications: H3K9ac H3K14me3, binder concentration: 50 nM) came out at 0.00755 ± 0.00045; in test [1] (peptide modifications: H3K9ac H3K14me3, binder concentration: 500 nM), 0.0117 ± 0.00052; in test [2] (peptide modifications: H3K9ac H3K14me3, binder concentration: 10 nM), 0.00758 ± 0.00031; in test [2] (peptide modifications: H3K9ac H3K14me3, binder concentration: 100 nM) it was 0.00957 ± 0.00088; in test [3] (setting [15]) it was 0.0161 ± 0.0026; in test [3] (setting [16]), 0.0127 ± 0.0015. In addition, the “peptide microarray binding signal” value worked out at 0.0416 ± 0.0084 in test [4] (setting [15]) and 0.0649 ± 0.082 in test [4] (setting [16]).

For QTARKSTGGKAPR [H3 5-17 Q T A R Kme S T G G K A P R], the “peptide microarray binding signal” value in test [1] (peptide modifications: H3K9me1, binder concentration: 50 nM) turned out to be 0.00445 ± 0.00012; in test [1] (peptide modifications: H3K9me1, binder concentration: 500 nM), 0.00171 ± 7.9e-05; in test [2] (peptide modifications: H3K9me1, binder concentration: 10 nM), 0.00448 ± 0.00018; in test [2] (peptide modifications: H3K9me1, binder concentration: 100 nM) it was 0.002055 ± 2e-05; in test [3] (setting [17]), 0.000642 ± 1.6e-05; in test [3] (setting [18]) it was 0.0139 ± 0.012. Further, the “peptide microarray binding signal” value in test [4] (setting [17]) was determined as 0.0007551 ± 6.5e-06; in test [4] (setting [18]) it was 0.00121 ± 2.4e-05.

On to QTARKSTGGKAPR [H3 5-17 Q T A R Kme2 S T G G Kac A P R], for which the “peptide microarray binding signal” value in test [1] (peptide modifications: H3K9me2 H3K14ac, binder concentration: 50 nM) is 0.002382 ± 1.1e-05; in test [1] (peptide modifications: H3K9me2 H3K14ac, binder concentration: 500 nM), 0.0103 ± 0.00014; in test [2] (peptide modifications: H3K9me2 H3K14ac, binder concentration: 10 nM) it was 0.0115 ± 0.001; in test [2] (peptide modifications: H3K9me2 H3K14ac, binder concentration: 100 nM) it was 0.00886 ± 0.0033; in test [3] (setting [19]), 0.00225 ± 0.00054; in test [3] (setting [20]) it was 0.00228 ± 0.00034. Further, the “peptide microarray binding signal” value in test [4] (setting [19]) was 0.0906 ± 0.0013; in test [4] (setting [20]), 0.0371 ± 0.015.

Turning to QTARKSTGGKAPR [H3 5-17 Q T A R Kme S T G G Kac A P R], the “peptide microarray binding signal” value in test [1] (peptide modifications: H3K9me1 H3K14ac, binder concentration: 50 nM) was 0.00661 ± 0.00012; in test [1] (peptide modifications: H3K9me1 H3K14ac, binder concentration: 500 nM), 0.0218 ± 0.0024; in test [2] (peptide modifications: H3K9me1 H3K14ac, binder concentration: 10 nM) it was 0.0233 ± 0.0035; in test [2] (peptide modifications: H3K9me1 H3K14ac, binder concentration: 100 nM), 0.0424 ± 0.0029; in test [3] (setting [21]) it was 0.00255 ± 0.00039; in test [3] (setting [22]), 0.00228 ± 0.00016. Also, the “peptide microarray binding signal” value amounted to 0.0548 ± 0.0034 in test [4] (setting [21]) and 0.016 ± 0.00023 in test [4] (setting [22]).

Regarding QTARKSTGGKAPR [H3 5-17 Q T A R Kac Sph T G G K A P R], the “peptide microarray binding signal” value in test [1] (peptide modifications: H3K9ac H3S10ph, binder concentration: 50 nM) was 0.00592 ± 8.9e-05; in test [1] (peptide modifications: H3K9ac H3S10ph, binder concentration: 500 nM) it was 0.0176 ± 0.0016; in test [2] (peptide modifications: H3K9ac H3S10ph, binder concentration: 10 nM), 0.00507 ± 0.00017; in test [2] (peptide modifications: H3K9ac H3S10ph, binder concentration: 100 nM) it was 0.0274 ± 0.0063; in test [3] (setting [23]), 0.0005474 ± 5.3e-06; in test [3] (setting [24]) it was 0.000514 ± 1.5e-05. Also, the figures for the “peptide microarray binding signal” value in test [4] (setting [23]) and in test [4] (setting [24]) were 0.00667 ± 0.00058 and 0.00265 ± 0.00012, respectively.
